Assay outcomes as filed in PubChem BioAssay.
An excerpt weighted towards active compounds, which were near 7.3% of everything screened.
AmpC no deterg – inhibitors of E. coli AmpC beta-lactamase without detergent; AmpC nitrocefin hydrolysis, absorbance 480 nm, 0.0001% Triton; Potency, µM (top dose mostly 57.1 µM), for the others: at the highest dose activity change, negative = inhibition, hits mostly inhibitors; hit rate 0.52% among 330,000; AID 485341;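 note: potency is the fitted concentration of half-maximal effect; plate controls were no compound for no effect and no enzyme for full effect; nearly all actives have a fitted effect of over 20% in size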
Target sequence (P00811 whole entry, looked up): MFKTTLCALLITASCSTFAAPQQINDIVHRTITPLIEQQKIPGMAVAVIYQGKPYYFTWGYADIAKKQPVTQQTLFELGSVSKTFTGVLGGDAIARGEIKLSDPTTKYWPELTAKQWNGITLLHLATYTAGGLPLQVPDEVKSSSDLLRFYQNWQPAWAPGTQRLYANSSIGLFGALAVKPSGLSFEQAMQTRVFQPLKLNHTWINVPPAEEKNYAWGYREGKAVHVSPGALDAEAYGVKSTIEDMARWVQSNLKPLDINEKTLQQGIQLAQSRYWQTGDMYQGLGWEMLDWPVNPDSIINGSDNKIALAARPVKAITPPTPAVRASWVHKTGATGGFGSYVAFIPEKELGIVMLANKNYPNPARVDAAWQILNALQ
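AmpC (5.3 nM in the dispensed reagent) in 20 mM phosphate pH 7.0 with 0.01% (detergent screen) or 0.0001% Triton X-100 was preincubated with compounds for 15 min at room temperature. Nitrocefin was then added from an 800 uM solution, and hydrolysis was followed at 480 nm.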
HCMV antiviral – human cytomegalovirus inhibition | activity change, negative = inhibition, % at 57.5 µM | hit rate 4.5% among 410,000 | HFF cells, HCMV-luciferase reporter, 72 h; active compounds read low | AID 1259415; in the data active = activity change below about -60%; inconclusive = no clear call, values can overlap the other calls; inactive = above about -39%
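Screen run at 2 compound doses on HFFs infected with reporter HCMV, MOI 1 PFU/cell. Luciferase activity from cell lysates at 72 h post infection gave inhibition relative to buffer-only and Salinomycin wells.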
FMDV antiviral – foot and mouth disease virus antiviral activity. FMDV antiviral cell-based qHTS. Potency, µM (top dose mostly 57.9 µM), for inactives: top-dose activity change, negative = inhibition, actives largely listed as inhibitors. hit rate 1.2% among 410,000; calls by dose curve; tested in HEK293T cells; note: read-out not given here; potency is the fitted concentration of half-maximal effect; nearly all actives have a fitted effect of over 45% in size
HCV inh – blocks hepatitis C virus; AID 651820; hit rate 3.4% among 340,000; Potency, µM (highest dose often 41.8 µM), without a hit: at the highest dose activity change, negative = inhibition, most hits filed as inhibitors; Huh7.5.1 HCVcc-Cre infection, luciferase reporter, 44 h; note: potency is the fitted concentration of half-maximal effect
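Infectious HCVcc-Cre (~0.5 moi) was added to cells just after compound, with cells seeded 4 h earlier at 1,000 per well. Luciferase activity after 44 h culture reported infection; substrate was incubated 15 min at room temperature before reading.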
AmpC inh detg – AmpC beta-lactamase inhibition with detergent present; P00811; AmpC hydrolysis of nitrocefin, absorbance 480 nm, 0.01% Triton; Potency, µM (series often up to 114 µM), without a hit: at the highest dose activity change, negative = inhibition, actives largely listed as inhibitors; hit rate 0.041% among 370,000; AID 485294;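 note: potency is the fitted concentration of half-maximal effect; 0% = no-compound wells and -100% = no-enzyme wells; nearly all actives have a fitted effect of over 25% in size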
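20 mM phosphate pH 7.0 + 0.01% (detergent screen) or 0.0001% Triton X-100; 5.3 nM AmpC reagent; cpd preinc 15 min RT; nitrocefin (800 uM stock) to start; A480 q20 s × 4 min; Activity was normalised to no-enzyme and no-compound control wells.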
An asterisk follows results filed as active; ? = inconclusive; nt = no result shown. Unless noted, calls come from the whole dose curve; as a rule, active = well fitted curve in the direction sought with a large enough effect; inconclusive = small, poorly fitted or top-dose-only effect, or another doubt; inactive = no such curve, though single readings can be large; an effect the other way counts as inactive or inconclusive. Unless noted, % is set by controls: 0 for no effect and ±100 for the full control effect.

SMILES	AmpC no deterg	HCMV antiviral	FMDV antiviral	HCV inh	AmpC inh detg
Cc1cc(-n2c(SCC(=O)Nc3ccc(F)c(F)c3)nc3n[nH]c(C)c3c2=N)ccc1Cl	-50%	0	5%	?	-3%
CCNc1ccc(C(=O)OCC(=O)NC(C)c2ccccc2)cc1[N+](=O)[O-] (stereo unspecified)	-23%	-66*	-21%	?	2%
COc1ccc(-c2oc(=O)c3cc(OC)c(OC)cc3c2C#CCCCO)cc1	89%	26	-26%	?	nt
COc1ccc2ccccc2c1/C=N\NC(=O)c1cccnc1	nt	18	8%	?	nt
Cc1ccc(C(CNS(=O)(=O)c2ccc([N+](=O)[O-])cc2)N2CCN(C)CC2)cc1 (stereo unspecified)	22%	-15	0%	11µM*	?
NC1=NC(=Nc2ccccc2)c2ccccc21	-15%	29	?	1%	-3%
Cc1ccc(C)c(N2CCN(C(=O)c3cccc(-n4c(C)nc5cccnc54)c3)CC2)c1	nt	0	25µM*	nt	-5%
COc1ccccc1N/N=C/c1ccc2c(c1)OCO2	-9%	-71*	41%	2%	?
CC1(C)SC2c3ccccc3C(=O)N2[C@@H]1C(=O)NC1CC1 (stereo partly specified)	-10%	-9	-8%	-5%	0%
CCCNC(=O)C1CCN(Cc2cc3ccccc3n2Cc2ccccc2)CC1	nt	-19	-29%	nt	1%
S=C(NCc1ccc(Cl)cc1)Nc1ccncc1	-39%	?	6%	6.3µM*	0%
Cn1cnc(S(=O)(=O)N2CCC(C(=O)Nc3ccc(Cl)c(C(F)(F)F)c3)CC2)c1	nt	-76*	?	nt	16%
CCc1c(C)sc2c1CCN(Cc1ccc(F)cc1)C2c1ccccc1 (stereo unspecified)	nt	-98*	0%	nt	-1%
CCCCCNCc1ccc(Cl)cc1	-38%	?	-6%	11%	-1%
Cc1ccc(C(=O)O)cc1NC(=O)C1CCN(S(=O)(=O)c2ccc3c(c2)OCCO3)CC1	-23%	16	-1%	-19%	nt
CN(Cc1ccccn1)C(=O)CC1C(=O)NCCN1Cc1ccc(F)cc1Cl (stereo unspecified)	27%	6	-11%	15%	3%
C=C(C)C(=O)Oc1ccc(N=Nc2ccc(C)cc2)ccc1=O	nt	0	?	11µM*	nt
Cn1c(SCC(=O)N2CCN(c3ccccc3)CC2)nnc1-c1c[nH]c2ccccc12	6%	-80*	18µM*	?	-9%
CCCCNC(=S)NNC(=O)c1csc(C)c1C	-22%	29	51%	30%	-1%
COc1ccccc1NC(=O)Cc1csc(NC(=S)Nc2ccc(C)cc2)n1	-30%	-102*	?	?	2%
CC(C)(C)C1=CC(CC(N)=O)(C(C)(C)C)OC1=O (stereo unspecified)	nt	-23	nt	nt	nt
C=CCOCCN1C(=O)C2C(c3ccccc3)C=CC(c3ccccc3)C2C1=O (stereo unspecified)	nt	-38	?	-6%	4%
COc1ccc(-n2ncc(S(=O)(=O)c3ccccc3)c2-c2ccc(Cl)cc2)cc1	2%	?	?	10µM*	-6%
Cn1ccc2cc(-c3ccc4ncnc(NCc5cccs5)c4c3)ccc21	-14%	-72*	?	nt	-9%
O=C(NCCc1ccncc1)c1cnn(-c2ncc3c(n2)-c2ccccc2CCC3)c1C1CC1	nt	nt	-12%	nt	nt
SMILES	AmpC no deterg	HCMV antiviral	FMDV antiviral	HCV inh	AmpC inh detg
Cc1ccccc1NC(=O)c1cccc2nc3ccccc3nc12	-3%	-73*	-28%	?	?
O=c1cc(-c2ccccc2)cc(-c2ccccc2)n1O	-38%	-16	-4%	?	-9%
O=C1CCN(C(=O)c2ccccc2)c2ccccc21	nt	-28	-4%	nt	nt
Cc1ccc2[nH]c3c(c2c1)CCCC3=O	-10%	145	33%	10µM*	-5%
Cc1ccc(C(=O)COC(=O)c2cccc(NC(=O)c3ccc(Cl)cc3Cl)c2)cc1	nt	12	-18%	nt	13%
COc1ccc(NC(=O)CCc2nc(C3=CCN(Cc4cccc(Cl)c4)CC3)no2)c(OC)c1	nt	-9	?	nt	-6%
CCOc1ccc(NC(=O)C(CC)n2nc(C)c3c(C)n(-c4ccccc4)nc3c2=O)cc1 (stereo unspecified)	5%	8	-18%	-5%	-6%
O=C(Nc1ccc2nn(-c3ccccc3)nc2c1)c1ccc(-c2cccc(Cl)c2)o1	nt	-75*	-11%	nt	15%
